Out of some 50,000 compounds screened, about 800 (1.6%) showed an effect of 50% or more. The list comes from a sample in which strong results are over-represented; it also holds similar structures and randomly drawn compounds.

The test deals with Bcl-2-like protein 10 (Homo sapiens) (UniProt Q9HD36). The test is described as follows: Phenotype converters, Bcl-B/TR3 peptide binding displacement, primary biochemical FP (AID 1240).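 Further: 0% = Bcl-B with tracer peptide and DMSO and 100% = tracer peptide lacking Bcl-B.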 Particulars: GST-Bcl-B / FITC-TR3 peptide fluorescence polarization; stronger effect = higher value; compound at 3.75 mg/L. Background: In fluorescence polarisation assays a small probe gives low polarisation when free and higher when bound to something large.
Bcl-2-like protein 10 (Homo sapiens), sequence (Q9HD36 whole entry, looked up): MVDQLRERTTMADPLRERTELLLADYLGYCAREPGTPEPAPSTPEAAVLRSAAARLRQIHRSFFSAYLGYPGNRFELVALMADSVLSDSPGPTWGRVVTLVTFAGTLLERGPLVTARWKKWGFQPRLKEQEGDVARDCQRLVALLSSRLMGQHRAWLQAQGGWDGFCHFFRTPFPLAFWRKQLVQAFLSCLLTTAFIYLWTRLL
In the case of `Cc1cccc(NC(=O)c2ccccc2NC(=O)c2cccs2)c1C`, the displacement is 9.5%.

With `O=C(COc1ccc([N+](=O)[O-])cc1)Nc1cc(C(F)(F)F)cc(C(F)(F)F)c1`, the displacement was -2.6%. The value for `CC(NC(=O)COc1ccc(C=C2C(=O)NC(=O)NC2=O)cc1)c1ccccc1` (stereo not drawn) was 7.3%. The value for `COc1ccc(C2CC(c3ccc(F)cc3)=NN2c2ccccc2F)cc1OC` (stereo not drawn) was -4.3%. The value for `O=C1ON=C(c2ccccc2)/C1=C/c1cccnc1` was -9.2%; that for `O=C(COc1ccc(Cl)cc1Cl)OCc1ccccc1` was -9.2%; that for `CCOc1ccc(N2C(=O)NC(=O)/C(=C\c3ccc(N(CC)CC)cc3OC)C2=O)cc1` was 55.1%.

With `CCOc1ccc(-c2cc(C(=O)NN)c3ccccc3n2)cc1`, the displacement is -18%.

`Cc1ccc2oc(-c3cc(N)ccc3O)nc2c1`: the displacement is 5.4%. The figure for `O=C(c1ccccc1)N1CCN(c2nc(-c3ccccc3)c3cc(Cl)ccc3n2)CC1` is 10.6%; for `CCOc1ccc(N2C(=O)NC(=O)/C(=C\c3ccc(-c4ccc([N+](=O)[O-])cc4OC)o3)C2=O)cc1` it is 23%; for `COc1cccc(C(=O)Nc2ccc(Cl)c(-c3nc4cc(Cl)ccc4o3)c2)c1` it is 105%. As to `Cc1nc2sc(C(=O)c3ccc(Br)cc3)c(N)c2c(C)c1C`, the displacement is 132%. Consider `COc1ccc(/C=C2/SC(=S)N(Cc3ccccc3)C2=O)cc1OC`, for which the displacement is 16.1%.

Regarding `CCn1nnnc1-c1ccc(OC)c(S(=O)(=O)Nc2ccc(F)cc2)c1`, the displacement is 6.1%.

Regarding `C=CCn1c(O)c(C2=c3cc(Cl)ccc3=NC2=O)sc1=S`, the displacement came out at -14.2%. As to `COc1cccc(/C=N/NC(=O)c2cc(C)[nH]n2)c1OC`, the displacement was -9%.

Consider `O=C(CN(c1cccc([N+](=O)[O-])c1)S(=O)(=O)c1ccccc1)NCC1CCCO1` (stereo not drawn), for which the displacement was -4.4%. For the molecule `COc1ccccc1/C=c1/sc2nc(-c3ccc(Cl)cc3Cl)nn2c1=O`, the displacement is 7.3%. As to `CC(C)(C)c1ccc(-c2nn(CNc3cccc(Cl)c3)c(=S)o2)cc1`, the displacement is 14%. The value for `COc1cc(/C=C2\SC(N)=NC2=O)cc(Br)c1OCc1cccc2ccccc12` was -62.1%. The figure for `COc1nccc(NCc2ccccc2)c1C#N` is -12.3%; for `O=C(/C=C/c1ccc([N+](=O)[O-])cc1)Nc1ccc(F)cc1` it is -2.7%; for `COc1ccc(/C(N)=N/OC(=O)c2ccc(C)c([N+](=O)[O-])c2)cc1` it is -1.8%. The value for `CCOC(=O)c1c(NC(=O)CC2SC(N)=NC2=O)sc2c1CCCC2` (stereo not drawn) was 6.3%; that for `Cc1ccccc1NC(=O)c1cc2ccccc2c(/C=N/n2cnnc2)c1O` was 109%; that for `COc1cccc(NC(=O)c2cc(Cl)ccc2Cl)c1` was 11.1%.

Consider `O=C(CSc1nc2ccccc2s1)Nc1ccccc1`, for which the displacement turned out to be 7.4%. With `COc1cc(/C=C2\NC(=S)NC2=O)ccc1Oc1ccc([N+](=O)[O-])cn1`, the displacement came to 8.2%. The value for `CN(C)/C=C1\N=C(c2ccccc2Br)OC1=O` was -1.7%; that for `CCCCOc1cccc(NC(=O)c2cccc([N+](=O)[O-])c2C)c1` was 5%. The value for `Cc1no[n+]([O-])c1COc1ccc(/C=C2\SC(=S)NC2=O)cc1` was -27.5%. The figure for `Cc1cccc(NC(=O)c2cc3c(ccc4ccccc43)oc2=O)n1` is -7%; for `COC(=O)c1sc2nc(-c3ccccc3)nc(N3CCOCC3)c2c1C` it is 47.3%; for `C=C(C)CSc1nc2sc3c(c2c(=O)n1CC(=C)C)CC(C)(C)OC3` it is -10.4%. On to `O=C(CSc1nc2sc3c(c2c(=O)[nH]1)CCCC3)NCc1ccccn1`, for which the displacement is -0.6%. The figure for `CC(=O)N(Cc1ccc2c(c1)OCO2)C1CC(=O)N(c2ccc(Br)cc2)C1=O` (stereo not drawn) is 72.3%. As to `O=C1c2ccccc2-c2onc3ccc(Sc4ccccc4)c1c23`, the displacement worked out at 17.9%. The value for `Cc1cccc(OCC(=O)Nc2ccccc2Cl)c1C` was -1.5%; that for `COc1ccc(OC)c(C2NC(=S)NC(C)=C2C(=O)OCCc2ccccc2)c1` (stereo not drawn) was 3.9%. The figure for `COc1cc(N=Cc2c(O)n(-c3ccc(Cl)cc3)c(=O)[nH]c2=O)cc(OC)c1` is 70.5%; for `COc1cccc(NC(=O)CCN2C(=O)/C(=C/c3ccc(C)cc3)SC2=S)c1` it is 39.1%. Take `O=C1NC(=O)N(c2ccc(Cl)cc2)C(=O)/C1=C/c1ccc(F)cc1`: the displacement was 8.2%. The figure for `Cc1ccc2c(c1)C1C=CCC1C(c1ccc([N+](=O)[O-])cc1)N2` (stereo not drawn) is 12.2%; for `CCOc1cc(C(=O)Nc2ccc3c(c2)OCCO3)cc(OCC)c1OCC` it is -7.7%.

With `O=[N+]([O-])c1ccc(/C=N\Nc2nc(-c3ccccc3)c3cc(Cl)ccc3n2)o1`, the displacement is -5.3%. Regarding `CCCC1=NN2C(=N)/C(=C/c3ccc(OCc4ccc(F)cc4)c(OCC)c3)C(=O)N=C2S1`, the displacement stood at -6.7%.

Turning to `Cc1cc(Br)ccc1NC(=O)c1ccc(C)c([N+](=O)[O-])c1`, the displacement was 8.6%. The figure for `O=C(CSc1nc2ccccc2o1)NCc1ccco1` is -19.3%. The value for `CCNC(=O)C(=O)Nc1ccc(OCC)cc1` was 7.5%; that for `Cc1ccc(-c2nc(-c3cc4cc([N+](=O)[O-])cc(Br)c4oc3=O)cs2)c(C)c1` was 95.2%; that for `COc1cccc(CN2CCN(C(=O)c3ccccc3OC)CC2)c1` was -15.8%. The value for `O=c1[nH]c2ccc(Nc3nc4ccccc4nc3NS(=O)(=O)c3ccc(Cl)cc3)cc2[nH]1` was 102%; that for `O=C(Nc1cccc2ccccc12)c1cc(-c2ccco2)nc2ccccc12` was 34.2%.

For `CN1C(N)=NC(=O)C12COC(c1cccnc1)OC2` (stereo not drawn), the displacement stood at 7.8%. The figure for `N#Cc1c(/N=C\c2ccc(N3CCCCC3)c([N+](=O)[O-])c2)sc2c1CCCC2` is -5.3%. The value for `COC(=O)c1ccc(C(=O)OC)c(NC(=O)CC(c2ccccc2)c2ccccc2)c1` was 63.5%.

Turning to `COc1ccc(/C=C2\SC(=O)N(CCC(=O)Nc3ccccc3C)C2=O)cc1OC`, the displacement worked out at 79.4%.

On to `COc1cccc(C(=O)Nc2ccc(I)cc2Cl)c1`, for which the displacement was 8.2%. The figure for `O=C(c1ccc(F)cc1)N1CCN(c2cccc(Cl)c2)CC1` is 2.4%; for `COc1cccc2c1NC(c1ccc(Cl)cc1)C1CC=CC21` (stereo not drawn) it is 9.1%. `CCOn1c(=O)c(-c2cccs2)[n+]([O-])c2ccccc21`: the displacement was 121%. The figure for `CCC(=O)Nc1ccc(NC(=O)/C=C/c2ccc(-c3ccc(Cl)cc3Cl)o2)cc1` is -14.5%. The value for `CCCC(=O)Nc1ccc(-c2nc3cc(C)c(C)cc3o2)c(O)c1` was 96.8%; that for `CCOc1cc(/C=C2/C=C(c3ccc(OC)cc3)OC2=O)cc(I)c1OC` was -6%.

Turning to `COc1cccc(C(=O)Nc2ccc3oc(-c4ccc(F)cc4Cl)nc3c2)c1`, the displacement turned out to be 17.1%. The figure for `Cn1c(/C=C/c2ccc3c(c2)OCO3)nc2ccccc2c1=O` is 1.3%. The value for `CCOc1ccc(/C=C2/C(=O)NC(=O)N(c3ccc(C)cc3)C2=O)cc1` was -9.7%; that for `O=C(CCCN1C(=O)/C(=C\c2cccs2)SC1=S)Nc1ccc(F)c(Cl)c1` was 3.9%. The figure for `CCOC(=O)C1=C(C)N=c2s/c(=C/c3ccc(F)cc3)c(=O)n2C1c1cccc([N+](=O)[O-])c1` (stereo not drawn) is 7.1%; for `COc1cccc(C2NC(=S)NC(C)=C2C(=O)Nc2cccc(Cl)c2)c1` (stereo not drawn) it is -14%; for `COc1ccc(/C=C2/SC(N)=NC2=O)c(OC)c1` it is -3.2%. `O=C1NC(=O)N(c2ccc(Cl)cc2)C(=O)/C1=C/c1ccc(O)c(Br)c1`: the displacement was -8.4%. The value for `Cc1cc(C=C2C(=O)NC(=S)NC2=O)c(C)n1-c1cccc(Cl)c1` was 107%; that for `COc1ccc(N(CC(=O)Nc2cccc(C)c2)S(=O)(=O)c2ccc(C)cc2)c(OC)c1` was 3.6%; that for `CCOC(=O)c1c(NC(=O)c2ccc(Cl)cc2Cl)sc(C(N)=O)c1C` was 88.7%. The value for `Cc1ccc2nc(/C(C#N)=C\c3ccc(Br)cc3)[nH]c2c1` was 136%. The figure for `COc1ccc(C2=C/C(=C/c3ccc(OC)cc3OC)C(=O)O2)cc1` is 144%; for `CC1=NN(c2ccc(C(=O)O)cc2)C(=O)/C1=C\c1ccc(O)cc1` it is -50.5%; for `CCc1ccc(NC(=O)c2cncc(Br)c2)cc1` it is 15%. With `CCOc1ccc(N2COc3ccc4ccccc4c3C2)cc1`, the displacement came to 9.1%. As for `COc1c(Cl)cc(C(=O)Nc2cc(-c3nc4cc(Cl)ccc4o3)ccc2C)cc1Cl`, the displacement was 7.7%. The value for `COc1cc(/C=C2\SC(=S)N(CC(=O)O)C2=O)cc(OC)c1OC` was -4%; that for `Cn1c(=O)cc(-c2ccccc2)c2cc(Cl)ccc21` was 14.7%.

As for `Cc1ccc(S(=O)(=O)N/N=C/c2ccc(-c3ccc([N+](=O)[O-])cc3C)o2)cc1`, the displacement came out at 52.8%. In the case of `COc1ccc(NC(=O)CCN2C(=O)/C(=C/c3cccs3)SC2=S)cc1`, the displacement turned out to be 82.8%. Take `O=C1OC(c2ccc(Cl)cc2)=C/C1=C\c1ccc2c(c1)OCO2`: the displacement is -19.4%. The figure for `COc1cc(/C=C/C(=O)c2ccc(C)cc2)cc(OC)c1OC` is 1.6%; for `COc1ccc(-n2c(O)c(/C=C3\C=CC=N3)c(=O)[nH]c2=O)cc1` it is 85.4%. The value for `CCOC(=O)c1nc2ccccc2[nH]c1=O` was 14.3%; that for `Cc1ccccc1NC(=O)c1c(N)sc2c1CCCC2` was 12.7%; that for `Nc1nonc1C(=O)N/N=C/c1cc(Cl)cc(Cl)c1O` was 9%. The value for `O=C(NCCCn1ccnc1)c1ccccc1Br` was -8.7%; that for `Cn1c(/C=C/c2cn(Cc3ccccc3)c3ccccc23)nc2ccccc2c1=O` was 17.3%; that for `c1ccc2nc3c(cc(N4CCOCC4)c4ccccc43)nc2c1` was 147%.

`COc1cc(OC)cc(C(=O)Nc2ccc3oc(-c4ccc(I)cc4)nc3c2)c1`: the displacement is -5.8%. For `NC(=O)Cn1cc(/C=C2\C(=O)NC(=O)N(Cc3ccccc3)C2=O)c2ccccc21`, the displacement came to 17%. The value for `Cc1cccc(N/C=C/C(=O)c2ccc(Cl)cc2)c1` was -2.2%; that for `O=[N+]([O-])c1ccc(C[n+]2cc(-c3ccc(Cl)c(Cl)c3)n3c2CCC3)cc1` was 9.6%.

In the case of `COC(=O)c1ccccc1-c1ccc(/C=C2/SC(=S)N(c3ccccc3)C2=O)o1`, the displacement was 70%. The figure for `CNc1cc([N+](=O)[O-])ccc1N/C=C\C(=O)c1ccc2c(c1)OCO2` is 97.2%; for `CCOC(=O)C1=C(c2ccccc2)N=c2s/c(=C\c3cccc(O)c3)c(=O)n2C1c1cccc(OC)c1OC` (stereo not drawn) it is 7.6%. The figure for `CCOc1ccc(Br)cc1/C=N\NC(=O)c1cc(C)[nH]n1` is -2.6%. The value for `CCOC(=O)C1=C(O)/C(=C/c2ccc(Cl)cc2)SC1=Nc1ccc([N+](=O)[O-])cc1` was -7.6%; that for `C/C(=N/NC(=O)COc1ccc(C)cc1)c1ccc([N+](=O)[O-])cc1` was 1.6%.

Turning to `Cc1ccsc1/C=C(\C#N)c1nc(-c2cccc([N+](=O)[O-])c2)cs1`, the displacement worked out at 147%.

Regarding `CCC(C)NC(=O)C(=O)NCCc1ccccc1` (stereo not drawn), the displacement worked out at 5.5%. The value for `CN(C)c1ccc(C2/C(=C(\O)c3ccc(F)cc3)C(=O)C(=O)N2CCCCCC(=O)O)cc1` (stereo not drawn) was 9.1%.

The record behind these values is PubChem BioAssay AID1240 (Sanford-Burnham Center for Chemical Genomics, 2008).
